# From PubChem BioAssay
# Calls of active or inactive are those of the source.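 Rule for the calls, unless noted: active = growth inhibition above 50% at the single 2 µM test dose, taken to imply half-maximal potency below 2 µM; inactive = the rest.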
# Assay: antimalarial activity against Dd2 strain (AID 2302);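 note: 0% = DMSO untreated growth and 100% = chloroquine plus artemisinin killed control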
# Details: P. falciparum Dd2 in RBCs, LDH growth readout, 72 h; at 2 µM; hits give high values
row,SMILES,growth inhibition
1,CN1CCN(Cc2ccc(-c3cccc(-c4nc5ccccc5[nH]4)c3)cc2)CC1,6% (inactive)
2,CNCCCNCc1ccc(-c2ccc(F)c(Cl)c2)o1,12% (inactive)
3,Cc1ccc2nc(-c3cc(-c4ccc(OCc5ccccc5)cc4)cnc3N)[nH]c2c1,87% (active)
4,O=C(Nc1ccc(OC2CCN(Cc3ccccc3)C2)c(Cl)c1)c1ccc(F)cc1 (stereo not given),87% (active)
5,Nc1nc2c(c(=O)[nH]1)CN(S(=O)(=O)c1ccc(C(=O)N[C@@H](CCC(=O)O)C(=O)O)cc1)CC2,96% (active)
6,CCc1cn2c3c(cc(C(=O)N[C@@H](Cc4ccccc4)[C@H](O)CNCC(C)C)cc13)N(C)S(=O)(=O)CC2,99% (active)
7,CCN1CCC(N2CCC(C(=O)Nc3cccc(-c4cccc(Cl)c4)c3)CC2)CC1,82% (active)
8,O=C(Nc1cccc(-c2ccc(-c3nc4ccccc4[nH]3)cc2)c1)c1cnn2cccnc12,1% (inactive)
9,COc1ccc2nc3cc(Cl)ccc3c(NCCCCN)c2c1,62% (active)
10,COc1ccc(CNc2nc(NCCc3ccccc3)c3cc(OC)c(OC)cc3n2)cc1OC,101% (active)
11,Cc1ccc(F)c(C(=O)Nc2cccc(-c3nn4ccccc4c3-c3ccnc(Nc4cccc(F)c4)n3)c2)c1F,60% (active)
12,CN(C)CCNC(=O)N1CCCN(c2ncnc3cc(-c4ccc(Cl)cc4)sc23)CC1,21% (inactive)
13,CCCC(C)Nc1nc(C)cc(N[C@@H](Cc2ccccc2)C(=O)NCCOc2ccccc2)n1 (stereo not given in full),68% (active)
14,CCCc1cn2c3c(cc(C(=O)N[C@@H](Cc4ccccc4)[C@H](O)CNC4CCCCC4)cc13)N(C)S(=O)(=O)CC2,98% (active)
15,CC(CCCCCC(=O)Nc1ccc(CC(C)NCCc2cccc(Cl)c2)cc1)NCCc1cccc(Cl)c1 (stereo not given),37% (inactive)
16,COc1cc(CNC2Cc3ccccc3C2)ccc1Oc1ccc2nc[nH]c2c1,50% (active)
17,CCCCCCNc1cc(C)nc(/N=C(\N)Nc2cccc(C(F)(F)F)c2)n1,100% (active)
18,Cc1ccc(-c2nc(Nc3ccncc3)c3ccccc3n2)s1,34% (inactive)
19,CC(C)CCN1CCCN(Cc2cccc(C(=O)Nc3ccc(C(C)(C)C)cc3)c2)CC1,1% (inactive)
20,O=C(Nc1ccc(-c2ccccc2)cc1)Nc1cccc(Cn2ncc(N3CCCNCC3)c(Cl)c2=O)c1,52% (active)

row,SMILES,growth inhibition
1,CN(C)c1ccc(-c2csc(C(=O)NCC3CCN(Cc4ccc(C(C)(C)C)cc4)C3)c2)cc1 (stereo not given),64% (active)
2,CCCCCCN1CCC(NCc2cccc(C#N)c2)CC1,9% (inactive)
3,CC(NC(=O)c1ccc(O)c(-c2ccc(Cl)c(Cl)c2)c1)C(=O)NCCN1CCOCC1 (stereo not given),7% (inactive)
4,O=C(Nc1cc(F)cc(F)c1)N1CCOC(CCN2CCC3(CCc4ccccc43)CC2)(c2ccc(Cl)c(Cl)c2)C1 (stereo not given),86% (active)
5,O=C(Nc1ccc(OC2CCN(Cc3ccc(F)cc3)CC2)c(Cl)c1)c1ccccc1,89% (active)
6,O=C(NCCCCN1CCC(c2ccc3c(c2OCCO)CCCC3)CC1)c1ccc(-c2ccc(C(F)(F)F)cc2)cc1,38% (inactive)
7,O=C(Nc1ccccc1)N(Cc1cccc(-c2ccc(CNCCc3ccccc3)cc2)c1)C1CCN(Cc2ccccc2)CC1,95% (active)
8,O=C(/C=C/c1cccc(Cl)c1)N1CCC(C(O)CN2CCC3(CC2)CN(C(=O)/C=C/c2cccc(Cl)c2)c2ccccc23)CC1 (stereo not given),38% (inactive)
9,COc1ccc(Cc2nc(N=C(N)Nc3ccccc3)ccc2OC)cc1,68% (active)
10,Cc1cc(Cl)ccc1NC(=O)NCCCCCN1CCC(c2c[nH]c3ccccc23)CC1,8% (inactive)
11,O=C(C=Cc1ccc(F)cc1)N1CCN(S(=O)(=O)c2ccc(Cl)cc2)CC1,93% (active)
12,N#Cc1ccc2c(c1)CCN(CCC1CCC(NC(=O)Nc3ccnc4ccccc34)CC1)C2 (stereo not given),77% (active)
13,Nc1ncc(-c2ccsc2)c2ccc(-c3ccc4cn[nH]c4c3)cc12,41% (inactive)
14,O=c1cc(NC[C@H]2CCC[C@@H]2NCc2cc(Br)cc(Br)c2)[nH]c2ccccc12,45% (inactive)
15,COc1ccc(NC(=O)Nc2cccc(-c3cccc(-c4nc5ccc(F)cc5[nH]4)c3)c2)cc1,39% (inactive)
16,OC(CNc1ccnc(Nc2ccccc2)n1)c1cccc(C(F)(F)F)c1 (stereo not given),61% (active)
17,COc1ccc(CNC2CCCC2)cc1-c1ccc(S(=O)(=O)NCCN2CCCC2)s1,17% (inactive)
18,Cc1cccc2[nH]c(-c3ccc(-c4ccc(NC(=O)Nc5cccc(C#N)c5)cc4)cc3)nc12,100% (active)
19,CC(C)(C)N1CCC(N(Cc2ccc(-c3ccc(C(F)(F)F)cc3)cc2)C(=O)Cn2c(CCc3cccc(F)c3F)nc(=O)c3cccnc32)CC1,53% (active)
20,CCc1c(CCNCCc2cccc(CCNCCc3ccc(OC)c(OC)c3CC)c2)ccc(OC)c1OC,67% (active)

# Assay: HepG2 cytotoxicity, primary screen, cytotoxicity control for P. falciparum antimalarial project, cell-based, ATP luminescence (AID 2303;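 active = inhibition above 50%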;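 note: 0% = DMSO wells and 100% = digitonin-killed cells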)
# Details: HepG2 viability, 24-48 h, at 10 µM, hits give high values
row,SMILES,inhibition
1,CN1CCN(Cc2ccc(-c3cccc(-c4nc5ccccc5[nH]4)c3)cc2)CC1,21% (inactive)
2,CNCCCNCc1ccc(-c2ccc(F)c(Cl)c2)o1,22% (inactive)
3,Cc1ccc2nc(-c3cc(-c4ccc(OCc5ccccc5)cc4)cnc3N)[nH]c2c1,33% (inactive)
4,O=C(Nc1ccc(OC2CCN(Cc3ccccc3)C2)c(Cl)c1)c1ccc(F)cc1 (stereo not given),7% (inactive)
5,Nc1nc2c(c(=O)[nH]1)CN(S(=O)(=O)c1ccc(C(=O)N[C@@H](CCC(=O)O)C(=O)O)cc1)CC2,49% (inactive)
6,CCc1cn2c3c(cc(C(=O)N[C@@H](Cc4ccccc4)[C@H](O)CNCC(C)C)cc13)N(C)S(=O)(=O)CC2,-1% (inactive)
7,CCN1CCC(N2CCC(C(=O)Nc3cccc(-c4cccc(Cl)c4)c3)CC2)CC1,54% (active)
8,O=C(Nc1cccc(-c2ccc(-c3nc4ccccc4[nH]3)cc2)c1)c1cnn2cccnc12,9% (inactive)
9,COc1ccc2nc3cc(Cl)ccc3c(NCCCCN)c2c1,52% (active)
10,COc1ccc(CNc2nc(NCCc3ccccc3)c3cc(OC)c(OC)cc3n2)cc1OC,48% (inactive)
11,Cc1ccc(F)c(C(=O)Nc2cccc(-c3nn4ccccc4c3-c3ccnc(Nc4cccc(F)c4)n3)c2)c1F,35% (inactive)
12,CN(C)CCNC(=O)N1CCCN(c2ncnc3cc(-c4ccc(Cl)cc4)sc23)CC1,41% (inactive)
13,CCCC(C)Nc1nc(C)cc(N[C@@H](Cc2ccccc2)C(=O)NCCOc2ccccc2)n1 (stereo not given in full),10% (inactive)
14,CCCc1cn2c3c(cc(C(=O)N[C@@H](Cc4ccccc4)[C@H](O)CNC4CCCCC4)cc13)N(C)S(=O)(=O)CC2,3% (inactive)
15,CC(CCCCCC(=O)Nc1ccc(CC(C)NCCc2cccc(Cl)c2)cc1)NCCc1cccc(Cl)c1 (stereo not given),99% (active)
16,COc1cc(CNC2Cc3ccccc3C2)ccc1Oc1ccc2nc[nH]c2c1,30% (inactive)
17,CCCCCCNc1cc(C)nc(/N=C(\N)Nc2cccc(C(F)(F)F)c2)n1,44% (inactive)
18,Cc1ccc(-c2nc(Nc3ccncc3)c3ccccc3n2)s1,6% (inactive)
19,CC(C)CCN1CCCN(Cc2cccc(C(=O)Nc3ccc(C(C)(C)C)cc3)c2)CC1,33% (inactive)
20,O=C(Nc1ccc(-c2ccccc2)cc1)Nc1cccc(Cn2ncc(N3CCCNCC3)c(Cl)c2=O)c1,14% (inactive)

row,SMILES,inhibition
1,CN(C)c1ccc(-c2csc(C(=O)NCC3CCN(Cc4ccc(C(C)(C)C)cc4)C3)c2)cc1 (stereo not given),29% (inactive)
2,CCCCCCN1CCC(NCc2cccc(C#N)c2)CC1,5% (inactive)
3,CC(NC(=O)c1ccc(O)c(-c2ccc(Cl)c(Cl)c2)c1)C(=O)NCCN1CCOCC1 (stereo not given),2% (inactive)
4,O=C(Nc1cc(F)cc(F)c1)N1CCOC(CCN2CCC3(CCc4ccccc43)CC2)(c2ccc(Cl)c(Cl)c2)C1 (stereo not given),32% (inactive)
5,O=C(Nc1ccc(OC2CCN(Cc3ccc(F)cc3)CC2)c(Cl)c1)c1ccccc1,16% (inactive)
6,O=C(NCCCCN1CCC(c2ccc3c(c2OCCO)CCCC3)CC1)c1ccc(-c2ccc(C(F)(F)F)cc2)cc1,100% (active)
7,O=C(Nc1ccccc1)N(Cc1cccc(-c2ccc(CNCCc3ccccc3)cc2)c1)C1CCN(Cc2ccccc2)CC1,100% (active)
8,O=C(/C=C/c1cccc(Cl)c1)N1CCC(C(O)CN2CCC3(CC2)CN(C(=O)/C=C/c2cccc(Cl)c2)c2ccccc23)CC1 (stereo not given),34% (inactive)
9,COc1ccc(Cc2nc(N=C(N)Nc3ccccc3)ccc2OC)cc1,40% (inactive)
10,Cc1cc(Cl)ccc1NC(=O)NCCCCCN1CCC(c2c[nH]c3ccccc23)CC1,59% (active)
11,O=C(C=Cc1ccc(F)cc1)N1CCN(S(=O)(=O)c2ccc(Cl)cc2)CC1,10% (inactive)
12,N#Cc1ccc2c(c1)CCN(CCC1CCC(NC(=O)Nc3ccnc4ccccc34)CC1)C2 (stereo not given),38% (inactive)
13,Nc1ncc(-c2ccsc2)c2ccc(-c3ccc4cn[nH]c4c3)cc12,18% (inactive)
14,O=c1cc(NC[C@H]2CCC[C@@H]2NCc2cc(Br)cc(Br)c2)[nH]c2ccccc12,21% (inactive)
15,COc1ccc(NC(=O)Nc2cccc(-c3cccc(-c4nc5ccc(F)cc5[nH]4)c3)c2)cc1,59% (active)
16,OC(CNc1ccnc(Nc2ccccc2)n1)c1cccc(C(F)(F)F)c1 (stereo not given),16% (inactive)
17,COc1ccc(CNC2CCCC2)cc1-c1ccc(S(=O)(=O)NCCN2CCCC2)s1,17% (inactive)
18,Cc1cccc2[nH]c(-c3ccc(-c4ccc(NC(=O)Nc5cccc(C#N)c5)cc4)cc3)nc12,28% (inactive)
19,CC(C)(C)N1CCC(N(Cc2ccc(-c3ccc(C(F)(F)F)cc3)cc2)C(=O)Cn2c(CCc3cccc(F)c3F)nc(=O)c3cccnc32)CC1,94% (active)
20,CCc1c(CCNCCc2cccc(CCNCCc3ccc(OC)c(OC)c3CC)c2)ccc(OC)c1OC,100% (active)
